Activity calls are given as the source filed them. Unless noted, how the calls were made is not given here.
Columns and labels:
[1] = system: Wnt5a (protein binding on small-molecule microarray); experiment: Wnt5a binders on small-molecule microarray, primary screen, biophysical, 635/667 nm fluorescence (AID 1142); settings: 635 nm fluorescence, higher = more signal;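 further: fluorescence read at 667 nm with signal to noise per printed feature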
[2] = cell viability in Huh7 cells, primary screen, cytotoxicity control for HCV replication inhibitor project, CellTiter-Glo luminescence, basal, 48 h (AID 1143); settings: Huh7 HCV replicon, higher = more signal, called active from +8 up or from −8 down;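 further: Huh7 hepatoma cells carrying a hepatitis C replication reporter with no stimulus; test concentration not given here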
[3] = P. aeruginosa biofilm formation inhibitors, primary screen, PAO1 strain, BacTiter-Glo luminescence, LB-PBS (AID 1144); settings: 12 h, higher = more signal
[4] = CREB reporter modulators without forskolin, primary screen, cell-based, PC12, CRE-LacZ reporter, unstimulated (AID 1145); settings: no forskolin, luminescence, 4.5 h, higher = more signal, called active from +8 up or from −8 down
[5] = CREB reporter modulators under forskolin, primary screen, cell-based, PC12, CRE-LacZ reporter, forskolin-stimulated (AID 1146); settings: luminescence, 4.5 h, higher = more signal, called active from +8 up or from −8 down;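 further: PC12 cells with 6xCRE LacZ reporter stimulated by forskolin 10 µM; beta-galactosidase reporter signal reflecting CREB driven transcription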
[6] = target: Streptavidin (Streptomyces avidinii) (UniProt P22629); experiment: streptavidin binders on small-molecule microarray, primary screen, artefact control for SMM compound annotation, biophysical, 635/667 nm fluorescence (AID 1147); settings: streptavidin binding, higher = more signal;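 further: signal reflects streptavidin binding to arrayed compounds as a control protein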
Streptavidin (Streptomyces avidinii), sequence (P22629 whole entry, looked up): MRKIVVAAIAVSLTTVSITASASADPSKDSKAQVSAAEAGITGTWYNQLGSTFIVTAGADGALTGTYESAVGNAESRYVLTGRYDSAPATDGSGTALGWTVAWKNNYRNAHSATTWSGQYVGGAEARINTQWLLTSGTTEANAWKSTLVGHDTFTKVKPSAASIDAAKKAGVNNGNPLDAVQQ

[7] = small-molecule binders of probe aInhba, primary screen, biochemical, small-molecule microarray, 635/667 nm fluorescence (AID 1148); settings: higher = more signal;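 further: score merges 667nm spot fluorescence with signal-to-noise for antibody binding to printed compounds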
Torsin-1A (Homo sapiens) [8] = target: Torsin-1A (Homo sapiens) (UniProt O14656); experiment: torsin A binders from cell lysate, primary screen, small-molecule microarray, wild-type, 635/667 nm (AID 1149); settings: COS7 hTOR1A-WT lysate, 635 nm fluorescence, higher = more signal
Torsin-1A (Homo sapiens), sequence (O14656 whole entry, looked up): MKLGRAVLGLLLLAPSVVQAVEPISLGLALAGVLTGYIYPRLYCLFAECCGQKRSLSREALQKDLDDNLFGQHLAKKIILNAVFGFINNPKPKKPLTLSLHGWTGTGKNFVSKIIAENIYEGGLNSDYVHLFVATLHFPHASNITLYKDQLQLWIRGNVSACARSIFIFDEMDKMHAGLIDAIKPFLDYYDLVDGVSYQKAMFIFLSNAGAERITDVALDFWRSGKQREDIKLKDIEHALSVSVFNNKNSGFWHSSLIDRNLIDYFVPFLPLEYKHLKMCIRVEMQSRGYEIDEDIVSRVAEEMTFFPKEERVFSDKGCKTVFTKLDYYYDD

Torsin-1A (Homo sapiens) [9] = target: Torsin-1A (Homo sapiens) (UniProt O14656); experiment: small-molecule binders of mutant TOR1A in lysate, primary screen, cell lysate, small-molecule microarray, COS7 lysate, 635/667 nm fluorescence (AID 1150); settings: COS7 hTOR1A mutant lysate, 635 nm fluorescence, higher = more signal;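 further: score pools 667 nm emission and signal to noise measuring lysate protein binding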
[10] = system: Sonic hedgehog protein (Shh); experiment: small-molecule binders of Shh protein, primary screen, biochemical, small-molecule microarray, 635/667 nm fluorescence (AID 1151); settings: small-molecule microarray binding, 635 nm fluorescence; higher = more signal;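 further: Shh protein binding to compounds spotted on small-molecule microarray slides; score combines spot fluorescence intensity with signal-to-noise across triplicate slides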
[11] = E. coli DRC41 culture turbidity changes, primary screen, E. coli filamentation inducer project, strain DRC41, OD650, 48 h (AID 1152);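 further: E. coli MC1000 strain DRC41 lacking acrAB efflux pump and sulA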; settings: E. coli DRC41 (acrAB sulA), higher = more signal, called active from +8 up or from −8 down
[12] = small-molecule binders of probe aLefty1, primary screen, biochemical, small-molecule microarray, 635/667 nm fluorescence (AID 1153); settings: higher = more signal;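 further: score merges spot fluorescence with signal-to-noise ratio from the scanned slide images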
[13] = PSAC antagonists in infected red cells, primary screen, cell-based, P. falciparum Indochina, OD700, 1 h (AID 1154); settings: P. falciparum Indochina infected RBC osmotic lysis, higher = more signal, called active from +8 up or from −8 down
[14] = PSAC antagonists in infected red cells, primary screen, cell-based, P. falciparum Indochina, OD700, 2 h (AID 1155);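 further: lysis reports solute entry through the parasite surface anion channel PSAC; channel blockers reduce lysis of infected cells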; settings: P. falciparum Indochina infected erythrocytes, osmotic lysis OD700; higher = more signal, called active from +8 up or from −8 down
[15] = osmotic lysis modulators in infected erythrocytes, primary screen, PSAC antagonist project, cell-based, P. falciparum Indochina, OD700, 3 h (AID 1156); settings: higher = more signal, called active from +8 up or from −8 down
[16] = PSAC antagonists in infected red cells, primary screen, cell-based, P. falciparum Indochina, OD700, 18 h (AID 1157); settings: P. falciparum Indochina infected erythrocytes, osmotic lysis OD700, 18 h; higher = more signal, called active from +8 up or from −8 down
[17] = modulators of S6 phosphorylation in cells, primary screen, cell-based, A549, cytoblot, luminescence, serum-stimulated (AID 1158); settings: A549 phospho-S6 cytoblot, 5 h, higher = more signal;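 further: serum-stimulated A549 lung adenocarcinoma cells; signal is phosphorylated S6 detected by cytoblot immunostaining with HRP secondary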
[18] = target: NADPH oxidase 2 (Homo sapiens) (UniProt P04839); experiment: NOX2-dependent H2O2 signal modulators, primary screen, NOX inhibitor project, cell-based, HEK293-NOX2, PMA-stimulated, Amplex Red fluorescence (AID 1159); settings: 45 min, higher = more signal, called active from +8 up or from −8 down; further: test concentration not given here
NADPH oxidase 2 (Homo sapiens), sequence (P04839 whole entry, looked up): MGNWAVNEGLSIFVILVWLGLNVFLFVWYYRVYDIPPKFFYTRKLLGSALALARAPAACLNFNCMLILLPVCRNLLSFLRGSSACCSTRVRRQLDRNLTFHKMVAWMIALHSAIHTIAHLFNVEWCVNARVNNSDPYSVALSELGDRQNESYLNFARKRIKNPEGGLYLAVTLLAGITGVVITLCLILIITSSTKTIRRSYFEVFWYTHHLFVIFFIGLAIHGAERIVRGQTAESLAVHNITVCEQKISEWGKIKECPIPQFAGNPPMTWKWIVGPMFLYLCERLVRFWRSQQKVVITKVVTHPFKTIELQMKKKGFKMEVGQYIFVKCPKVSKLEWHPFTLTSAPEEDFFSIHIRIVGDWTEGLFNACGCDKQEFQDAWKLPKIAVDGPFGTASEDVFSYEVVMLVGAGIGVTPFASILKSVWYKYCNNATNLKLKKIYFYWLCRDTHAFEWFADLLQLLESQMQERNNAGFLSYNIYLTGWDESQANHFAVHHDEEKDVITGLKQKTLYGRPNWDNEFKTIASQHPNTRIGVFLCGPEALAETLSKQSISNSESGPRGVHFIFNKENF

[19] = target: NADPH oxidase 4 (Homo sapiens) (UniProt Q9NPH5); experiment: NOX4-dependent H2O2 signal modulators, primary screen, NOX inhibitor project, cell-based, HEK293-NOX4, tetracycline-induced, Amplex Red fluorescence (AID 1160); settings: 45 min, higher = more signal, called active from +8 up or from −8 down
NADPH oxidase 4 (Homo sapiens), sequence (Q9NPH5 whole entry, looked up): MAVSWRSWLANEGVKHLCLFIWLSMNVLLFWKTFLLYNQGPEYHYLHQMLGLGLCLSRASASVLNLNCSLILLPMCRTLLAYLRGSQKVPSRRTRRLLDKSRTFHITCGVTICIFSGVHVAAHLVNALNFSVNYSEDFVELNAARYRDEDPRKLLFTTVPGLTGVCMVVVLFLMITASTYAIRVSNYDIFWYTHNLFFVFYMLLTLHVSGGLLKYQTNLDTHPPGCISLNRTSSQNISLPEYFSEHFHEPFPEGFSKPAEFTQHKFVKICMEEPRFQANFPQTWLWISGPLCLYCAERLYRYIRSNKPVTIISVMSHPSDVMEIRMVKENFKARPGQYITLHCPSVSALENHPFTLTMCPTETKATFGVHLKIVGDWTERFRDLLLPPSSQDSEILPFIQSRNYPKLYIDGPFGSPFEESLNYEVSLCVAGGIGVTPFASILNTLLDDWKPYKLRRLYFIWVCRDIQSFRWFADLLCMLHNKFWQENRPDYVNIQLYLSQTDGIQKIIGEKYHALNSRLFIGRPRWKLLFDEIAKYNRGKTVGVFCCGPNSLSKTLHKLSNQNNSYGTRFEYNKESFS

[20] = target: NADPH oxidase 5 (Homo sapiens) (UniProt Q96PH1); experiment: NOX5-dependent H2O2 signal modulators, primary screen, NOX inhibitor project, cell-based, HEK293-NOX5, Amplex Red fluorescence (AID 1161); settings: HEK293-NOX5, ionomycin, 45 min, higher = more signal
NADPH oxidase 5 (Homo sapiens), sequence (Q96PH1 whole entry, looked up): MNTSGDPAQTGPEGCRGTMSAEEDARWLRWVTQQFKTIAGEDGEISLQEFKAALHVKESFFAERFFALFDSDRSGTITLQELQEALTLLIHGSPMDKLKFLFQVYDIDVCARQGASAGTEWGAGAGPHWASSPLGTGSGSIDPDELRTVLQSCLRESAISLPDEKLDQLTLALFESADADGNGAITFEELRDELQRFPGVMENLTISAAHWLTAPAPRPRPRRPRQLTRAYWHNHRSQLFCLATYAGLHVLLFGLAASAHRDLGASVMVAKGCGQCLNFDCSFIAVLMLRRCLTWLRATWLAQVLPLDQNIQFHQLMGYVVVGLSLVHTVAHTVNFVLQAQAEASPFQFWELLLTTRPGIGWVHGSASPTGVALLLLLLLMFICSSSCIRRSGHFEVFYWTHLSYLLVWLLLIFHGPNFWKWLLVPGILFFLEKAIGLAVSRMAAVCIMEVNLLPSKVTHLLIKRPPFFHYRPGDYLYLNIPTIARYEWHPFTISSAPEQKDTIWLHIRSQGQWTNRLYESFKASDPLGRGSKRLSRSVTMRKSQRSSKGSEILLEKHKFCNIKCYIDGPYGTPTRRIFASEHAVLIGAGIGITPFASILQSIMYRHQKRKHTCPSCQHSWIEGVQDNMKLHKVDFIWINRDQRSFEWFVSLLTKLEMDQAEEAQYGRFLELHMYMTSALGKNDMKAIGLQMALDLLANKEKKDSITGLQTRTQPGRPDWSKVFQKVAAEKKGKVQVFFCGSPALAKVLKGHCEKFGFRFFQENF

SMILES	composite z-score [1]	z-score [2]	z-score [3]	z-score [4]	z-score [5]	composite z-score [6]	composite z-score [7]	composite z-score (Torsin-1A (Homo sapiens) [8])	composite z-score (Torsin-1A (Homo sapiens) [9])	composite z-score [10]	z-score [11]	composite z-score [12]	z-score [13]	z-score [14]	z-score [15]	z-score [16]	z-score [17]	z-score [18]	z-score [19]	z-score [20]
Oc1ccc2cc[n+](Cc3cc4c(cc3Br)OCO4)cc2c1	-0.388	-0.501 (inactive)	-0.23 (inactive)	-0.788 (inactive)	-0.639 (inactive)	-0.909	-0.224	-0.896	-0.49	-0.598	1.27 (inactive)	-0.196	2.67 (inactive)	0.864 (inactive)	-0.655 (inactive)	0.474 (inactive)	0.122	-0.546 (inactive)	-0.154 (inactive)	0.389
CC(C)c1ccc(NN2C(C(O)c3ccc(C#N)cc3)C=CC3C(=O)N(c4ccccc4)C(=O)C32)cc1 (stereo not given)	0.248	-0.687 (inactive)	-0.803 (inactive)	0.812 (inactive)	0.802 (inactive)	1.96	0.41	0.0628	0.579	-0.163	-1.6 (inactive)	0.418	15.4 (active)	2.64 (inactive)	0.567 (inactive)	1.27 (inactive)	-1.05	-1.46 (inactive)	-3.24 (inactive)	-2.38
CCOC(=O)[C@@H]1CCCCN1C(=O)C(=O)OC	0.214	0.474 (inactive)	0.594 (inactive)	0.362 (inactive)	1.56 (inactive)	-0.0957	0.0118	0.188	-0.144	0.901	-0.446 (inactive)	-0.0515	-1.11 (inactive)	-0.164 (inactive)	-0.306 (inactive)	-0.262 (inactive)	-0.523	0.296 (inactive)	-0.28 (inactive)	0.153
COC(=O)[C@@]1(Cc2ccc(OC)cc2)[C@H]2c3cc(C(=O)N4CCCC4)n(CCc4c[nH]c5ccc(O)cc45)c3C[C@H]2CN1C(=O)c1ccccc1	0.431	-0.759 (inactive)	0.34 (inactive)	0.587 (inactive)	-0.397 (inactive)	0.971	0.192	0.132	0.318	-0.229	-0.0255 (inactive)	0.302	8.22 (active)	0.847 (inactive)	1.27 (inactive)	1.11 (inactive)	-0.029	-0.648 (inactive)	-6.51 (inactive)	-3.5
Cc1ccc(F)cc1S(=O)(=O)N[C@@H]1CCN(Cc2ccc(Br)cc2)C1	-0.144	-3.58 (inactive)	0.767 (inactive)	0.764 (inactive)	-1.64 (inactive)	0.165	-0.0986	0.476	0.495	1.29	-1.98 (inactive)	-0.0099	2.63 (inactive)	1.24 (inactive)	0.759 (inactive)	0.55 (inactive)	-0.166	-0.955 (inactive)	-0.846 (inactive)	-2.15
COCCOC(=O)N1C(=O)[C@@]2(c3ccccc31)[C@H](c1ccc(O)cc1)N1[C@H](c3ccccc3)[C@H](c3ccccc3)OC(=O)[C@H]1[C@@H]2C(=O)N1CCN(c2ncccn2)CC1	0.019	-3.19 (inactive)	0.109 (inactive)	-0.598 (inactive)	1.09 (inactive)	-0.0184	0.361	0.432	0.997	1.4	0.381 (inactive)	0.412	1.4 (inactive)	0.622 (inactive)	0.113 (inactive)	0.431 (inactive)	0.174	0.964 (inactive)	0.386 (inactive)	1.08
O=C1C2C=CC(C(O)c3ccco3)N(Nc3ccccc3F)C2C(=O)N1c1ccccc1 (stereo not given)	0.0072	0.761 (inactive)	-0.853 (inactive)	-0.136 (inactive)	0.942 (inactive)	0.99	0.0275	-0.615	-0.0102	0.155	-1.72 (inactive)	0.361	0.188 (inactive)	1.05 (inactive)	-0.197 (inactive)	0.975 (inactive)	-0.754	-0.73 (inactive)	0.251 (inactive)	-1.64
COc1ccc([Si](C)(C)[C@@H]2[C@@H](CCO)O[C@]3(C(=O)N(Cc4ccccc4)c4ccc(N5C(=O)c6cccc7cccc5c67)cc43)[C@H]2C)cc1	-0.328	-4 (inactive)	-0.441 (inactive)	2.39 (inactive)	0.302 (inactive)	0.305	-0.179	-1.07	-0.909	-0.204	0.487 (inactive)	-0.0111	2.72 (inactive)	2.2 (inactive)	0.504 (inactive)	1.16 (inactive)	-0.0126	0.326 (inactive)	0.1 (inactive)	2.32
